For 31 molecules, inhibition results are on record in PubChem BioAssay AID1259343 (VanderVen Lab, College of Veterinary Medicine, Cornell …, 2017).

The whole screen tested about 6,200 compounds, of which about 2,900 (47%) were called active. So high a share suggests a set chosen from earlier hits. Some of the results follow. A number with no mark means an inactive call. Cut-off read from the data, not from the text of the source: active = inhibition above about 50%; inactive = the rest.

This test is described as follows: Mycobacterium tuberculosis growth inhibition, primary screen (AID 1259343). To be noted: inhibition: at 10 µM, stronger effect = higher value; outcome: 10 uM.
Regarding `Brc1ccc(-c2ccc(C=NNC3=NCCCCC3)o2)cc1`, the inhibition (in general, the change of the read-out against control, counted positive when it falls) was 92.4% (active).
For `CC(NC(=O)c1cccnc1N1CCCCC1)c1ccc(C#N)cc1` (stereo unspecified), the inhibition is 4.4%.
For `O=[N+]([O-])c1cc(S(=O)(=O)Oc2cccc(Cl)c2Cl)ccc1Cl`, the inhibition was -21.3%.
The same measure for `COc1ccccc1Cn1c(C(=O)N2CCN(C(=O)C(Cl)c3ccccc3)C(C)C2)cc2ccsc21` (stereo unspecified): 35.9%.
The same measure for `Cc1c(O)cccc1C(=O)NC1CC(=O)N(CC2CCCCC2)C1` (stereo unspecified): -18.6%.
Next, `CC(Nc1ccc(OCC(F)(F)F)cc1)C(=O)Nc1ccc(Cl)cn1` (stereo unspecified): 97% (active).
For `CC(C)c1cc(-n2ccnc2)n2ncc(-c3ccccc3)c2n1`, the inhibition entry was “inactive”.
Next, `COCc1nc(N2CCNCC2)c2c3c(sc2n1)CCCC3`: 94.1% (active).
Next, `c1ccc(-n2nnc3c(SCc4cccnc4)ncnc32)cc1`: 61.4% (active); `Cc1ccc(C(=O)O)cc1OCc1csc(Br)c1`: 7.03%; `O=[N+]([O-])c1ccc(NN=C2CC3CC=CC23)c([N+](=O)[O-])c1` (stereo unspecified): 92% (active).
The same measure for `Clc1ccc(-c2csc(-c3cnccn3)n2)s1`: 17.5%; for `OCC1(Cc2ccccc2F)CCCN(Cc2nc(-c3ccccc3)cs2)C1` (stereo unspecified): 13.4%.
In the case of `c1ccc(-c2noc(N3CCCCC3)c2CNCc2ccc3c(c2)OCO3)cc1`, the inhibition was 83.5% (active).
On to `Cc1cc(NC(=O)c2ccco2)n(-c2nc3c(c(=O)[nH]2)CCC3)n1`, for which the inhibition is 101% (active).
Next, `O=C(CC1CCCC1)Nc1ccc(S(=O)(=O)C(F)F)cc1`: 11.8%; `CSc1ncc(Cl)c(C(=O)C(C#N)c2nc3ccc(Br)cc3c(=O)[nH]2)n1` (stereo unspecified): 15.1%; `CCc1nnc(N/N=C\c2cc(Cl)c(OCc3ccccc3F)c(OC)c2)n1N`: 51.4% (active).
Next, `CC1CCN(S(=O)(=O)N2CC=C(c3c[nH]c4ccccc34)CC2)CC1`: 29.2%; `COc1cccc(-n2nnc3c(SCc4cccnc4)ncnc32)c1`: 74.8% (active); `O=C(NCCC(=O)N1CCOC(COCc2ccc(F)cc2Cl)C1)OCc1ccccc1` (stereo unspecified): 61% (active).
The same measure for `Cc1cc(=O)[nH]c(-n2nc(C3CC3)cc2NC(=O)c2cccs2)n1`: 100% (active); for `CCCc1cc(=O)[nH]c(-n2nc(C)cc2NC(=O)c2cccc(F)c2)n1`: 100% (active); for `C=CCN=c1scc(-c2ccc(Br)cc2)n1N=Cc1cccnc1`: -5.61%.
Regarding `CN(Cc1ccco1)C(=O)c1sc2cc(F)ccc2c1Cl`, the inhibition is 20.1%.
Next, `CN(C)Cc1nc(Cl)c2c3c(sc2n1)CCCCC3`: 69.8% (active); `Oc1ccc(C=Nn2c(-c3ccco3)csc2=Nc2ccc(F)cc2F)c(O)c1`: 6.26%; `Cc1ccccc1OCC(=O)Nc1ccc(-n2ccnc2)cc1C(F)(F)F`: 8.11%.
Next, `C=C(C)CNC(=S)NN=CC1=CCC2CC1C2(C)C` (stereo unspecified): 23%; `O=C(CCl)Nc1cc2c(cc1Br)OCCO2`: 94.1% (active).
Take `CCCc1cc(=O)[nH]c(-n2nc(C)cc2NC(=O)c2ccc3ccccc3c2)n1`: the inhibition was 102% (active).
